aSyn yeast inh: qHTS of alpha-syn Inhibitors | AID 652106, 2013 | 370,000 compounds, 0.14% hits | Yeast expressing alpha-synuclein, growth rescue, BacTiter-Glo, 24 h | Potency, µM (series often up to 46.1 µM), without a hit: at the highest dose growth rescue (activation), hits mostly activators; further: % of control where 0% means no effect; nearly all actives have a fitted effect of over 65% in size
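Galactose-induced alpha-syn yeast (OD600=0.02, raffinose-pregrown) + pinned cpd, 24 hr, 30 deg C; growth by BacTiter-Glo luminescence. Growth restoration scores as activation.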
FUS yeast rescue: qHTS for Suppressors of FUS Proteinopathy: Primary screen using FUS-linked yeast assay; S. cerevisiae FUS-expressing, growth rescue, OD600, 24 h; Potency, µM (highest dose often 76.6 µM), most hits filed as activators; 390,000 compounds, 0.24% hits;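 further: plate controls were DMSO vehicle for no effect and reference control for full effect; nearly all actives have a fitted effect of over 55% in size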
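S. cerevisiae expressing FUS from galactose induction served as the toxicity model. Growth after 24hr at 30C, read as absorbance at 600 nm, indicates suppression of toxicity; compounds dosed at several concentrations.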
Abeta rescue: qHTS for compounds that reverse cellular toxicity of Amyloid beta (A-beta) peptide in yeast: Primary Screen | yeast expressing A-beta42, growth rescue, OD600, 48 h; response scale: 0% DMSO, 100% iron-clioquinol control | AID 1347071, 2019 | Potency, µM (highest dose often 46.1 µM), actives largely listed as activators | 410,000 compounds, 0.063% hits; further: nearly all actives have a fitted effect of over 55% in size
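Growth rescue measured by 600 nm absorbance after 48 h yeast culture at 30 C with compound. Values normalized between DMSO and an equimolar ferric chloride plus clioquinol control.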
TDP-43 yeast inh: qHTS of TDP-43 Inhibitors; TDP-43 expressing yeast growth rescue, BacTiter-Glo, 24 h; Potency, µM (highest dose often 46.1 µM), for inactives: top-dose growth rescue (activation), actives largely listed as activators; 410,000 compounds, 1.8% hits; further: % of control where 0% means no effect; nearly all actives have a fitted effect of over 50% in size
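Readout is BacTiter-Glo luminescence of cell growth, so inhibitors register as activators. TDP-43-expressing yeast at OD600=0.02 in galactose medium, after raffinose pregrowth to mid-log, were incubated with compound for 24 hr at 30 deg C.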
* hit, by the source's call; [ ] = another dose, or the depositor's remark. Shown are actives, neighbours in structure and some others; about 2.1% of the full set was active somewhere. The call rests on the fitted dose curve; in most records, active means well fitted curve in the direction sought with a large enough effect; inconclusive means small, poorly fitted or top-dose-only effect, or another doubt; inactive means no such curve, though single readings can be large; an effect the other way counts as inactive or inconclusive. Potency means the concentration at half of the fitted maximal effect.

What do the screens show for `CCCCCC(=O)NNC(=S)NC(=O)c1cccc([N+](=O)[O-])c1`?
aSyn yeast inh: 16µM*; Abeta rescue: inconclusive; TDP-43 yeast inh: inconclusive

Results for COc1ccccc1C(=O)n1ccc2ccc(-c3ccc4ccn(Cc5ccc(C#N)cc5)c4c3)cc21 ?
FUS yeast rescue: inactive

How did COc1ccc(-n2c(C)cc(C(=O)CCl)c2C)cc1 do in these assays?
aSyn yeast inh: 11%; FUS yeast rescue: inactive; Abeta rescue: inactive; TDP-43 yeast inh: 3.2µM*

How did Cc1c(C(=O)NCc2ccccc2)sc2nc3n(c(=O)c12)CCCCC3 do in these assays?
FUS yeast rescue: inactive; Abeta rescue: inactive; TDP-43 yeast inh: inconclusive

What do the screens show for `O=C(NCCc1nc2ccccc2n1CCOc1cccc2ccccc12)C1CCCCC1`?
aSyn yeast inh: -3%

What do the screens show for `C[C@@H]1COC(=O)[C@H](NC(=O)OCC2c3ccccc3-c3ccccc32)C/C=C\C[C@@H](CC(=O)N(CCO)Cc2ccccc2)C(=O)N1`?
aSyn yeast inh: 0%; FUS yeast rescue: inactive; Abeta rescue: inactive; TDP-43 yeast inh: 18%

Results for CCN(Cc1ccccc1)C(=O)Cn1c(=O)n(-c2ccc(F)c(Cl)c2)c(=O)c2sc3ccccc3c21 ?
FUS yeast rescue: inactive; Abeta rescue: inactive; TDP-43 yeast inh: 11%

How did COc1ccc(Br)cc1/C=C/C(=O)c1ccc(NC(C)=O)cc1 do in these assays?
aSyn yeast inh: -8%; FUS yeast rescue: inactive; Abeta rescue: inactive; TDP-43 yeast inh: 18µM*

Results for CCn1c2ccccc2c2cc(NC(=O)COC(=O)c3cc(F)cc(F)c3)ccc21 ?
FUS yeast rescue: inactive

Results for O=C(NC1CCCCN(Cc2cccc(Cl)c2)C1=O)c1ccc(Cl)cc1Cl (configuration not stated) ?
FUS yeast rescue: inactive

How did Cc1ccccc1NS(=O)(=O)c1ccc2[nH]c3c(c2c1)CCCCC3 do in these assays?
aSyn yeast inh: inconclusive; FUS yeast rescue: 35µM*; Abeta rescue: inactive; TDP-43 yeast inh: inconclusive

What do the screens show for `C[C@@H](NC(=O)c1nc[nH]c1C(=O)N[C@@H](Cc1ccccc1)C(=O)OC(C)(C)C)c1ccccc1`?
aSyn yeast inh: 1%; FUS yeast rescue: 20µM*; Abeta rescue: inactive; TDP-43 yeast inh: -18%

What do the screens show for `CC1=C(C(=O)OCc2ccccc2)C(c2ccccc2Cl)NC(=O)N1CCCCCC(=O)O` (configuration not stated)?
aSyn yeast inh: -3%; FUS yeast rescue: inactive; Abeta rescue: inactive; TDP-43 yeast inh: 35µM*

How did COc1ccccc1C(=O)COC(=O)c1cc([N+](=O)[O-])ccc1N1CCOCC1 do in these assays?
aSyn yeast inh: 12%; FUS yeast rescue: inactive; Abeta rescue: inactive; TDP-43 yeast inh: 11µM*

What do the screens show for `COc1ccc(S(=O)Cc2ccc(C(=O)N3CCN(c4cccc(C)c4C)CC3)o2)cc1` (configuration not stated)?
aSyn yeast inh: 5%; FUS yeast rescue: inactive; Abeta rescue: inactive; TDP-43 yeast inh: 20µM*

How did CC(C)c1ccc(NC(=O)CSC2=Nc3ccccc3C3=NC(CC(=O)NCc4cccs4)C(=O)N23)cc1 (configuration not stated) do in these assays?
FUS yeast rescue: inactive; Abeta rescue: 13µM*; TDP-43 yeast inh: inconclusive

Results for O=C(c1ccco1)n1nc(-c2ccccc2)nc1NCc1ccco1 ?
aSyn yeast inh: 2%; FUS yeast rescue: inactive; Abeta rescue: inactive; TDP-43 yeast inh: 4%

What do the screens show for `CC(C)(C)C1CCc2c(sc(NC(=O)c3cc4ccccc4c(=O)o3)c2C(N)=O)C1` (configuration not stated)?
FUS yeast rescue: inactive; Abeta rescue: inactive; TDP-43 yeast inh: inconclusive

What do the screens show for `Cc1ccc2nc(NC(=O)CCn3c(=O)sc4ccccc43)sc2c1`?
aSyn yeast inh: -5%; FUS yeast rescue: inactive; Abeta rescue: inactive; TDP-43 yeast inh: 20µM*

How did Clc1cccc(-c2nc3ccc(Br)cn3c2Cc2ccccc2)c1 do in these assays?
aSyn yeast inh: -16%; FUS yeast rescue: inactive; Abeta rescue: inactive; TDP-43 yeast inh: inconclusive

What do the screens show for `OC(c1ccccc1)(c1nc(-c2cccc(C(F)(F)F)c2)cs1)C(F)(F)F` (configuration not stated)?
aSyn yeast inh: -84%; FUS yeast rescue: inactive; Abeta rescue: inactive; TDP-43 yeast inh: -92%

What do the screens show for `Clc1ccccc1-c1nn2c(-c3ccccn3)nnc2s1`?
aSyn yeast inh: -12%; FUS yeast rescue: inactive; Abeta rescue: inactive; TDP-43 yeast inh: 13µM*

What do the screens show for `Fc1ccccc1-c1nc(NCC2CC2)nc2ccsc12`?
aSyn yeast inh: 8%; FUS yeast rescue: inactive; Abeta rescue: inactive; TDP-43 yeast inh: 22µM*

Results for Cc1onc(-c2c(Cl)cccc2Cl)c1C(=O)c1ccc(F)cc1 ?
aSyn yeast inh: 0%; FUS yeast rescue: inactive; Abeta rescue: inactive; TDP-43 yeast inh: 13µM*

How did Clc1ccccc1Nc1nc(-c2ccncc2)nc2ccccc12 do in these assays?
aSyn yeast inh: 1%; FUS yeast rescue: inactive; Abeta rescue: inactive; TDP-43 yeast inh: 35µM*

Results for Cc1cccc(NC(=O)COc2ccc(-c3nn(C)c(=O)c4ccccc34)cc2)c1 ?
aSyn yeast inh: 4%; FUS yeast rescue: inconclusive; Abeta rescue: inactive; TDP-43 yeast inh: 35µM*

How did O=C(NCCc1csc(-c2ccc(F)cc2)n1)c1cccs1 do in these assays?
FUS yeast rescue: inactive; Abeta rescue: inactive; TDP-43 yeast inh: 11µM*

What do the screens show for `COc1ccc(N2CCN(C(=O)c3ccc(CS(=O)c4cccc(Cl)c4)o3)CC2)cc1` (configuration not stated)?
aSyn yeast inh: 5%; FUS yeast rescue: inactive; Abeta rescue: inactive; TDP-43 yeast inh: 14%

Results for CC(C)CN(C)c1ccc(/C=C2\C=Cc3ccccc32)cc1 ?
aSyn yeast inh: 19%

How did COC(=O)C1CCN(C(=O)COc2cc3sc(C)nc3c3sccc23)CC1 do in these assays?
aSyn yeast inh: 1%; FUS yeast rescue: inactive; Abeta rescue: inactive; TDP-43 yeast inh: 20µM*

How did C=C1C(=O)[C@]23C[C@H]1CCC2[C@]1(C)CCC[C@@](C)(C(=O)O)C1C[C@@H]3O (some centres not stated) do in these assays?
aSyn yeast inh: inconclusive; FUS yeast rescue: inactive; Abeta rescue: inactive; TDP-43 yeast inh: inconclusive

How did CCN(C(=O)Cn1c(=O)n(-c2ccccc2)c(=O)c2ccc(C(=O)NCc3ccc4c(c3)OCO4)cc21)c1cccc(C)c1 do in these assays?
FUS yeast rescue: 35µM*; Abeta rescue: inactive; TDP-43 yeast inh: 7%

Results for Cc1ccc(C)c(CNC(=O)c2sc3ncnc(N(C)C4CCCCC4)c3c2C)c1 ?
FUS yeast rescue: inactive; Abeta rescue: inactive; TDP-43 yeast inh: 22µM*

Results for CCc1c(C)sc(NC(=O)C2CC(c3c(F)cccc3Cl)=NO2)c1C#N (configuration not stated) ?
aSyn yeast inh: 0%; FUS yeast rescue: inactive; Abeta rescue: inactive; TDP-43 yeast inh: 20µM*

What do the screens show for `C=CCn1c(SCC(=O)Nc2ccc(CCCC)cc2)nnc1-c1ccc(Cl)cc1`?
FUS yeast rescue: inactive

Results for Cc1nc2sc(C(=O)NCc3ccc4c(c3)OCO4)c(N)c2c(C)c1Cl ?
FUS yeast rescue: inactive

What do the screens show for `COc1ccc(NC(=O)C2Cc3c(-c4ccccc4Oc4ccccc4)ccnc3O2)cc1OC` (configuration not stated)?
aSyn yeast inh: 6%; FUS yeast rescue: inconclusive; Abeta rescue: inactive; TDP-43 yeast inh: 11µM*
